Test results taken from the supplement of paper PMC7156485.
± gives the standard deviation of the averaged measurements.

What follows are compounds tested on TDF (assay: cell number relative to DMSO (% of DMSO); higher = more cells (less growth inhibition / toxicity)). Settings: concentration: 10 µM; 24 h.
Summary of the method: (§1)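 Using 384-well plates with 800 cells per well in RPMI plus 10% FBS, HCC1569 and TDF cells were exposed to compounds at 10 µM, in triplicate, for 24 h at 37 °C. Imaging of six fields per well at ×10 followed H1.0 and DAPI staining. The reported quantity, H1.0 nuclear intensity or cell number, is a median of replicates given as percent of the plate control, and HCC1569 values were smoothed for positional effects.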
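Throughout, for H1.0 immunofluorescence intensity relative to DMSO: TDF is a line of transformed human dermal fibroblasts of mesenchymal origin.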
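Throughout, for cell number relative to DMSO: TDF denotes transformed human dermal fibroblasts of mesenchymal origin.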

SMILES | cell number
C=C1C(=O)OC2C1CCC(C)=CCCC1(C)OC21 (stereo not given) [Parthenolide] | 50.3 ± 3.6
Cc1ncc([N+](=O)[O-])n1CCO [Metronidazole] | 104
CCCCCC#CCC#CCC#CCC#CCCCC(=O)O [5,8,11,14-Eicosatetraynoic acid] | 86.7
Nc1ccn(C2CCC(CO)O2)c(=O)n1 (stereo not given) [2',3'-dideoxycytidine] | 102
CCCCCC(O)C=CC=CCCCCCCCCCC(=O)O (stereo not given) | 90.3

Each compound was assayed on TDF (assay: H1.0 immunofluorescence intensity relative to DMSO (% of DMSO); higher = stronger H1.0 induction, active = 120 or more). Settings: concentration: 10 µM; 24 h.
Summary of the method: as §1

SMILES | H1.0 immunofluorescence intensity
Cl.FC(F)(F)c1cc(COC2CCCNC2c2ccccc2)cc(C(F)(F)F)c1 [L-733,060 hydrochloride] | 108 (inactive)
CCCCCCCCCCCC=CCCCCC(=O)O [6(E)-Octadecenoic acid] | 102 (inactive)
CCCCCC(O)C=CC1C(O)CC(=O)C1CCCCCCC(=O)O (stereo not given) [Prostaglandin E1] | 92.4 (inactive)
CC1(C)CC=C(c2cnc3ccccc3c2)c2cc(C(=O)Nc3ccc(C(=O)O)cc3)ccc21 | 97.3 (inactive)
CC(C)=CCc1cc2c(cc1O)oc(=O)c1c3ccc(O)cc3oc21 | 94.4 (inactive)
CCOC(=O)Nc1ccc(NCc2ccc(F)cc2)nc1N.O=C(O)C=CC(=O)O [Flupirtine maleate] | 89.1 (inactive)
CN(C(Cc1ccc(OS(=O)(=O)c2cccc3cnccc23)cc1)C(=O)N1CCN(c2ccccc2)CC1)S(=O)(=O)c1cccc2cnccc12 (stereo not given) | 113 (inactive)
Nc1nc(=O)c2ncc(=O)[nH]c2[nH]1 [Isoxanthopterin] | 92.2 (inactive)
CC(C)NCC(O)COc1ccc(CCOCC2CC2)cc1.Cl (stereo not given) [Betaxolol hydrochloride] | 95.4 (inactive)
CC(=O)N[C@@H](CS)C(=O)O [N-Acetyl-L-Cysteine] | 109 (inactive)
COc1ccc2c(c1)c(CC(=O)Nc1ccc(NC(C)=O)cc1)c(C)n2C(=O)c1ccc(Cl)cc1 [N-(4-acetamidophenyl)indomethacinamide] | 134 (active)
CCOC(=O)C(C)(C)Oc1ccc(Cl)cc1 [Clofibrate] | 99.5 (inactive)
CS(=O)(=O)O.NC(=NC(=O)c1nc(Cl)c(N)nc1N)Nc1ccccc1 [Phenamil methanesulfonate] | 88.9 (inactive)
Cc1ccc(S(=O)(=O)Cc2nc(-c3ccc(C(=O)NCc4cccnc4)cc3)oc2C)cc1 | 102 (inactive)
Cc1nc2ccccn2c(=O)c1CCN1CCC(C(=O)c2ccc(F)cc2)CC1 [Pirenperone] | 96.5 (inactive)
CCN(CC)Cc1ccc(C(=O)N(CCc2ccccc2OC)[C@@H]2CCNC2)cc1.Cl.Cl | 100 (inactive)
CCCCCOC(=O)Nc1nc(=O)n(C2OC(C)C(O)C2O)cc1F (stereo not given) [Capecitabine] | 101 (inactive)
CCCOc1ccccc1-c1nc2[nH][nH]nc-2c(=O)n1 [Zaprinast] | 99.1 (inactive)
CC(=O)SCC(Cc1ccccc1)C(=O)NCC(=O)OCc1ccccc1 (stereo not given) [Racecadotril] | 91.5 (inactive)
O=C1NC(=O)c2c1c1c3ccccc3[nH]c1n1cncc21 [Isogranulatimide] | 90 (inactive)

SMILES | H1.0 immunofluorescence intensity
Cc1cc2nc3c(=O)[nH]c(=O)nc-3n(C)c2cc1C=O | 91 (inactive)
CCN1CCCC1CNC(=O)c1cc(S(N)(=O)=O)ccc1OC (racemic) | 98.8 (inactive)
C=C(c1ccc(C(=O)O)cc1)c1cc2c(cc1C)C(C)(C)CCC2(C)C [Bexarotene] | 84 (inactive)
CC(=O)C1(O)CCC2C3CCC4=CC(=O)CCC4(C)C3CCC21C (stereo not given) [17- Hydroxyprogesterone] | 94 (inactive)
CS(=O)(=O)c1ccc(-c2cc(Br)sc2-c2ccc(F)cc2)cc1 | 96.8 (inactive)
CC(=O)O.O=C(O)c1ccc2c3c1cccc3c(=O)n1c3ccccc3nc21 | 91.3 (inactive)
CS(=O)(=O)O.Cc1ccc(NC(=O)c2ccc(CN3CCN(C)CC3)cc2)cc1Nc1nccc(-c2cccnc2)n1 [Imatinib] | 107 (inactive)
C=CC(C)(O)CCC1C(C)(O)CCC2C(C)(C)CCCC21C (stereo not given) [Sclareol] | 105 (inactive)
CCC=CCC=CCC=CCC=CCC=CCCCC(=O)O | 90.4 (inactive)
CC(=O)Oc1ccccc1C(=O)O [Acetylsalicylic Acid] | 96.1 (inactive)
COc1cc(C2Oc3cc(C4Oc5cc(O)cc(O)c5C(=O)C4O)ccc3OC2CO)ccc1O (stereo not given) [Silybine] | 95.9 (inactive)
O=C1NC(=O)C(c2cnc3ccccn23)=C1c1cn2c3c(cc(F)cc13)CN(C(=O)N1CCCCC1)CC2 | 138 (active)
CC(C)(CO)C(O)C(=O)NCCC(=O)O (stereo not given) [Pantothenic acid] | 106 (inactive)
C=C1CC2C3C=C(C)C4=CC(=O)CCC4(C)C3CCC2(C)C1(OC(C)=O)C(C)=O (stereo not given) [Melengestrol Acetate] | 94.3 (inactive)
NC1CCN(c2c(F)cc3c(=O)c(C(=O)O)cn(C4CC4)c3c2Cl)C1 (stereo not given) [Clinafloxacin] | 94.3 (inactive)
C=C1C(=O)OC2C1CCC(C)=CCCC1(C)OC21 (stereo not given) [Parthenolide] | 119 (inactive)
Cc1ncc([N+](=O)[O-])n1CCO [Metronidazole] | 99.3 (inactive)
CCCCCC#CCC#CCC#CCC#CCCCC(=O)O [5,8,11,14-Eicosatetraynoic acid] | 93.3 (inactive)
Nc1ccn(C2CCC(CO)O2)c(=O)n1 (stereo not given) [2',3'-dideoxycytidine] | 89.2 (inactive)
CCCCCC(O)C=CC=CCCCCCCCCCC(=O)O (stereo not given) | 95.7 (inactive)
